Experimental data as given in PubChem BioAssay (NCI).
About 83,000 compounds went through this panel and 20% of them were active in at least one assay; those are over-represented in the sample as a whole.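 Testing used 96-well plates and a 48-hour single-concentration exposure. Example: -40 means 40% of the starting cells died.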 A number with no mark means an inactive call. The source made the active and inactive calls. The calls were made as follows: active = growth percent below 10; inactive = the rest.

Tested on: SNB-75 CNS
Assay: NCI-60 one-dose screen, 48 h (100 = growth as untreated, 0 = no growth, -100 = all killed)
Conditions: 10 µM unless noted

| Compound | growth |
| --- | --- |
| Nc1ncnc2c1ncn2C1OC(COC(c2ccccc2)(c2ccccc2)c2ccccc2)C(O)C1O (stereo not drawn) | 76.2% |
| O=C(Nc1ccc(-n2cc(-c3ccncc3)c(-c3ccc(O)c(Cl)c3)n2)cc1)c1cc(C(F)(F)F)cc(C(F)(F)F)c1 | 63.9% |
| CN1C(=O)C2(SCC(C(=O)NCC(=O)OC(C)(C)C)N2C(=O)C2CCCCC2)c2ccccc21 (stereo not drawn) | 80.4% |
| CCC1S/C(=N\N=C(/C)c2cc3ccccc3o2)N(c2ccccc2)C1=O (stereo not drawn) | 102% |
| CC(C)(C)OC(=O)NCc1cccc(N=C=S)c1 | 40.7% |
| CCOc1ccc(NC(=O)Nc2cc(C(C)C)ccc2C)cc1 | 19.5% |
| O=C(NCCNc1nccc(-c2c(-c3cccc(O)c3)nc3sccn23)n1)Nc1cccc(C(F)(F)F)c1 | 66.2% |
| C=C1c2c(Cl)ccc(O)c2C(O)=C2C(=O)[C@]3(O)C(O)=C(C(N)=O)C(=O)[C@@H](N(C)C)[C@@H]3[C@@H](O)[C@H]12 | 0.44% (active) |
| CCN(CC)CCN1C(=O)c2c(c3c4ccccc4[nH]c3c3[nH]c4ccccc4c23)C1=O | 80% |
| O=C1OC(c2ccc(-c3ccccc3)cc2)=C/C1=C/C=C/c1ccccc1 | 92.4% |
| O=[N+]([O-])c1ccc(NS(=O)(=O)c2cc(Cl)ccc2Cl)c2ccccc12 | 60.6% |
| O=C(NCCNc1nccc(-c2c(-c3cccc(O)c3)nc3sccn23)n1)c1ccccc1 | 54.4% |
| NS(=O)(=O)c1ccc(CCN2C(=O)/C(=C\c3ccc(Cl)cc3)C=C2c2ccc(Oc3ccccc3)cc2)cc1 | 77.9% |
| Cc1cn([C@]2(CF)O[C@H](CO)C2C)c(=O)[nH]c1=O (stereo partly drawn) | 116% |
| CC(Cc1cccc(C(F)(F)F)c1)NCCOC(=O)c1ccccc1 (stereo not drawn) | 99.5% |
| CCCCN(CCCC)c1ccc(C(=N)c2ccc(N(C)C)cc2)cc1 | -46.6% (active) |
| COC(=O)/C=C/C(=O)c1cc(C)cc(C)c1O | 103% |
| O=C1C(Cl)=C(Nc2ccccc2)C(=O)C(Cl)=C1Nc1ccccc1 | 113% |
| CC1(C)Cc2c(Br)c(Br)c(Br)c(OCC(O)CN3CCN(c4ccccn4)CC3)c2O1 (stereo not drawn) | 187% |
| Cc1ccc(-c2cn3cc([N+](=O)[O-])ccc3n2)cc1 | 77.5% |

| Compound | growth |
| --- | --- |
| CCCOC(=O)c1ccc([N+](=O)[O-])o1 | 83.7% |
| CCOC(=O)CSc1nnc(-c2cc3c([nH]c4ccccc43)c(-c3cccc(O)c3)n2)n1-c1ccc(C)cc1 | 63.3% |
| O=C(NCCNc1nccc(-c2c(-c3cccc(O)c3)nc3sccn23)n1)c1ccc(N2CCOCC2)c(C(F)(F)F)c1 | 58% |
| COc1ccc(-c2nn(-c3cccc(Cl)c3)cc2-c2cc(-c3ccc(Br)cc3)[nH]c(=O)c2C#N)cc1 | -37.1% (active) |
| Clc1ccc2c(NCCNc3nc(Cl)nc4ccccc34)ccnc2c1 | -93.1% (active) |
| COc1ccc2c(c1)/C(=C/c1c(-c3cc(OC)c(OC)c(OC)c3Br)nc3sccn13)C(=O)N2 | 109% |
| COc1ccccc1N1CCN(CCCOc2ccc(OCCCN3CCN(c4ccccc4OC)CC3)c(C(=O)c3cc(OC)c(OC)c(OC)c3)c2)CC1 | 120% |
| C=C1C(=O)O[C@H]2[C@H]1CC/C(COC(=O)CCCC(=O)OC/C1=C/CC[C@@]3(C)O[C@H]3[C@H]3OC(=O)C(=C)[C@@H]3CC1)=C\CC[C@@]1(C)O[C@@H]21 | 93.3% |
| O=C(Cn1c2ccccc2c2ccncc21)N/N=C/c1cc(O)c(O)c(O)c1 | 115% |
| C=C1C(=O)O[C@H]2[C@H]1CC/C(COC(=O)c1ccc(C#N)cc1)=C\CC[C@@]1(C)O[C@@H]21 | 77.3% |
| C=CC(C)(O)CCC1C(=C)CCC2C(C)(C)CCCC12C (stereo not drawn) | 91.3% |
| O=c1nc(N2CCOCC2)oc2c(-c3cccc4ccccc34)cccc12 | 46.9% |
| CC(=O)c1ccc2c(c1)C1C=CCC1[C@H](c1cc3c(cc1Br)OCO3)N2 (stereo partly drawn) | 30.6% |
| COc1cc2c(cc1OC)-c1c(oc3c4c(ccc3c1=O)OC(C)(C)C=C4)CO2 | 75.8% |
| NN=C(c1ccc(Cl)cc1)c1ccc(Cl)cc1 | 96.3% |
| CCCCCCCCCCCC(=O)OCCNC(=O)C[n+]1ccccc1 | 96.5% |
| CC(C)(C)OC(=O)N1CCN(CCn2cc(C(F)(F)F)c3c(Cl)ncnc32)CC1 | 111% |
| Cc1cn(-c2cc(C(=O)Nc3cccc(-n4ccc5c(NC(=O)c6ccccc6)nccc54)c3)cc(C(F)(F)F)c2)cn1 | 27.2% |
| Clc1ccc(OCc2nc(-c3ccccc3)n[nH]2)c(Cl)c1 | 93.6% |

Tested on: U251 CNS
Assay: as above
Conditions: 10 µM unless noted

| Compound | growth |
| --- | --- |
| Nc1ncnc2c1ncn2C1OC(COC(c2ccccc2)(c2ccccc2)c2ccccc2)C(O)C1O (stereo not drawn) | 99.5% |
| O=C(Nc1ccc(-n2cc(-c3ccncc3)c(-c3ccc(O)c(Cl)c3)n2)cc1)c1cc(C(F)(F)F)cc(C(F)(F)F)c1 | 43.8% |
| CN1C(=O)C2(SCC(C(=O)NCC(=O)OC(C)(C)C)N2C(=O)C2CCCCC2)c2ccccc21 (stereo not drawn) | 92% |
| CCC1S/C(=N\N=C(/C)c2cc3ccccc3o2)N(c2ccccc2)C1=O (stereo not drawn) | 96.7% |
| CC(C)(C)OC(=O)NCc1cccc(N=C=S)c1 | 58.3% |
| CCOc1ccc(NC(=O)Nc2cc(C(C)C)ccc2C)cc1 | 28.9% |
| O=C(NCCNc1nccc(-c2c(-c3cccc(O)c3)nc3sccn23)n1)Nc1cccc(C(F)(F)F)c1 | 81.6% |
| C=C1c2c(Cl)ccc(O)c2C(O)=C2C(=O)[C@]3(O)C(O)=C(C(N)=O)C(=O)[C@@H](N(C)C)[C@@H]3[C@@H](O)[C@H]12 | 4.36% (active) |
| CCN(CC)CCN1C(=O)c2c(c3c4ccccc4[nH]c3c3[nH]c4ccccc4c23)C1=O | 87.9% |
| O=C1OC(c2ccc(-c3ccccc3)cc2)=C/C1=C/C=C/c1ccccc1 | 100% |
| O=[N+]([O-])c1ccc(NS(=O)(=O)c2cc(Cl)ccc2Cl)c2ccccc12 | 67.1% |
| O=C(NCCNc1nccc(-c2c(-c3cccc(O)c3)nc3sccn23)n1)c1ccccc1 | 61.9% |
| NS(=O)(=O)c1ccc(CCN2C(=O)/C(=C\c3ccc(Cl)cc3)C=C2c2ccc(Oc3ccccc3)cc2)cc1 | 74.5% |
| Cc1cn([C@]2(CF)O[C@H](CO)C2C)c(=O)[nH]c1=O (stereo partly drawn) | 103% |
| CC(Cc1cccc(C(F)(F)F)c1)NCCOC(=O)c1ccccc1 (stereo not drawn) | 104% |
| CCCCN(CCCC)c1ccc(C(=N)c2ccc(N(C)C)cc2)cc1 | -17% (active) |
| COC(=O)/C=C/C(=O)c1cc(C)cc(C)c1O | 108% |
| O=C1C(Cl)=C(Nc2ccccc2)C(=O)C(Cl)=C1Nc1ccccc1 | 104% |
| CC1(C)Cc2c(Br)c(Br)c(Br)c(OCC(O)CN3CCN(c4ccccn4)CC3)c2O1 (stereo not drawn) | 82.3% |
| Cc1ccc(-c2cn3cc([N+](=O)[O-])ccc3n2)cc1 | 85.6% |

| Compound | growth |
| --- | --- |
| CCCOC(=O)c1ccc([N+](=O)[O-])o1 | 101% |
| CCOC(=O)CSc1nnc(-c2cc3c([nH]c4ccccc43)c(-c3cccc(O)c3)n2)n1-c1ccc(C)cc1 | 54.9% |
| O=C(NCCNc1nccc(-c2c(-c3cccc(O)c3)nc3sccn23)n1)c1ccc(N2CCOCC2)c(C(F)(F)F)c1 | 82% |
| COc1ccc(-c2nn(-c3cccc(Cl)c3)cc2-c2cc(-c3ccc(Br)cc3)[nH]c(=O)c2C#N)cc1 | 90% |
| Clc1ccc2c(NCCNc3nc(Cl)nc4ccccc34)ccnc2c1 | -92.1% (active) |
| COc1ccc2c(c1)/C(=C/c1c(-c3cc(OC)c(OC)c(OC)c3Br)nc3sccn13)C(=O)N2 | 93.4% |
| COc1ccccc1N1CCN(CCCOc2ccc(OCCCN3CCN(c4ccccc4OC)CC3)c(C(=O)c3cc(OC)c(OC)c(OC)c3)c2)CC1 | 118% |
| C=C1C(=O)O[C@H]2[C@H]1CC/C(COC(=O)CCCC(=O)OC/C1=C/CC[C@@]3(C)O[C@H]3[C@H]3OC(=O)C(=C)[C@@H]3CC1)=C\CC[C@@]1(C)O[C@@H]21 | 48% |
| O=C(Cn1c2ccccc2c2ccncc21)N/N=C/c1cc(O)c(O)c(O)c1 | 101% |
| C=C1C(=O)O[C@H]2[C@H]1CC/C(COC(=O)c1ccc(C#N)cc1)=C\CC[C@@]1(C)O[C@@H]21 | 40.6% |
| C=CC(C)(O)CCC1C(=C)CCC2C(C)(C)CCCC12C (stereo not drawn) | 104% |
| O=c1nc(N2CCOCC2)oc2c(-c3cccc4ccccc34)cccc12 | 85.8% |
| CC(=O)c1ccc2c(c1)C1C=CCC1[C@H](c1cc3c(cc1Br)OCO3)N2 (stereo partly drawn) | 14% |
| COc1cc2c(cc1OC)-c1c(oc3c4c(ccc3c1=O)OC(C)(C)C=C4)CO2 | 88.6% |
| NN=C(c1ccc(Cl)cc1)c1ccc(Cl)cc1 | 102% |
| CCCCCCCCCCCC(=O)OCCNC(=O)C[n+]1ccccc1 | 101% |
| CC(C)(C)OC(=O)N1CCN(CCn2cc(C(F)(F)F)c3c(Cl)ncnc32)CC1 | 17.3% |
| Cc1cn(-c2cc(C(=O)Nc3cccc(-n4ccc5c(NC(=O)c6ccccc6)nccc54)c3)cc(C(F)(F)F)c2)cn1 | -3.87% (active) |
| Clc1ccc(OCc2nc(-c3ccccc3)n[nH]2)c(Cl)c1 | 95.5% |
